Data: PubChem BioAssay (NCI)
Compounds without any hit were thinned out: in the full panel of roughly 83,000, 20% have a hit.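 96-well plates, one dose, 48 hours. Percent growth reported; active if below 10.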 A number with no mark means an inactive call. Active and inactive are the calls of the source.

Key:
Assay in all cases: NCI-60 one-dose screen, 48 h (100 = growth as untreated, 0 = no growth, -100 = all killed)
Details in all cases: 10 µM
SK-MEL-2 melanoma = system: SK-MEL-2 melanoma
EKVX NSCLC = system: EKVX NSCLC
SN12C renal = system: SN12C renal
TK-10 renal = system: TK-10 renal
ACHN renal = system: ACHN renal
CAKI-1 renal = system: CAKI-1 renal
A498 renal = system: A498 renal
CCRF-CEM leukemia = system: CCRF-CEM leukemia
MOLT-4 leukemia = system: MOLT-4 leukemia
RPMI-8226 leukemia = system: RPMI-8226 leukemia
OVCAR-8 ovarian = system: OVCAR-8 ovarian
OVCAR-5 ovarian = system: OVCAR-5 ovarian
OVCAR-4 ovarian = system: OVCAR-4 ovarian
SK-OV-3 ovarian = system: SK-OV-3 ovarian
IGROV1 ovarian = system: IGROV1 ovarian
OVCAR-3 ovarian = system: OVCAR-3 ovarian
HS 578T breast = system: HS 578T breast
NCI/ADR-RES ovarian = system: NCI/ADR-RES ovarian
UO-31 renal = system: UO-31 renal
SR leukemia = system: SR leukemia

SMILES | growth (SK-MEL-2 melanoma) | growth (EKVX NSCLC) | growth (SN12C renal) | growth (TK-10 renal) | growth (ACHN renal) | growth (CAKI-1 renal) | growth (A498 renal) | growth (CCRF-CEM leukemia) | growth (MOLT-4 leukemia) | growth (RPMI-8226 leukemia) | growth (OVCAR-8 ovarian) | growth (OVCAR-5 ovarian) | growth (OVCAR-4 ovarian) | growth (SK-OV-3 ovarian) | growth (IGROV1 ovarian) | growth (OVCAR-3 ovarian) | growth (HS 578T breast) | growth (NCI/ADR-RES ovarian) | growth (UO-31 renal) | growth (SR leukemia)
Cc1ccc(-c2cc(-c3cc4ccccc4nc3Cl)[nH]c(=O)n2)cc1 | 41% | 27.4% | 0.368% (active) | 26.3% | 38.6% | 24.8% | 57.3% | -30.1% (active) | -21.6% (active) | -30.1% (active) | -49.3% (active) | -8.44% (active) | 48.1% | 51.6% | 28.6% | 8.33% (active) | 1.21% (active) | -38.8% (active) | – | –
O=c1nc(-c2ccccc2)cc(-c2cc3ccccc3nc2Cl)[nH]1 | 82.8% | 61.6% | 20.7% | 87.7% | 39.1% | 56.6% | 104% | -29.3% (active) | -18.7% (active) | -29.4% (active) | -68.1% (active) | 40.9% | 80.6% | 84.8% | 56.8% | 8.83% (active) | 69.6% | -70.1% (active) | – | –
COc1ccc(OC)c(/C=N/NC(=O)c2ccc3nc(-c4ccc(Cl)cc4)[nH]c3c2)c1 | 103% | 57.5% | – | 89.1% | 46.9% | 61.6% | 43.8% | 43.9% | 41.1% | 37.7% | – | 104% | 61.1% | 84.9% | 92.2% | 89.2% | 51.2% | 88.8% | 68% | 68.6%
COc1ccc(C(=O)Nc2sc3c(c2C#N)CCC(=O)C3)cc1C(F)(F)F | -17.6% (active) | -0.293% (active) | – | 15.1% | -29.9% (active) | -28.1% (active) | 63.3% | 5.05% (active) | – | 4.37% (active) | 2.79% (active) | 35.3% | 21.7% | -3.75% (active) | 13.7% | -6.94% (active) | -11.7% (active) | -44.7% (active) | -18.2% (active) | 0.622% (active)
CC(=O)c1cc(C(=O)N2c3ccccc3Sc3ccccc32)n2ccc(C)cc12 | – | 53.1% | 42.3% | 78.9% | 29.1% | 35.3% | 85.4% | 24.8% | 22.6% | 19.8% | 45.9% | 66.8% | 51.7% | 99.8% | 37.1% | 58% | 53.7% | 18.4% | 35.1% | 6.72% (active)
COc1ccc2[nH]c(=O)c(CSc3cccc(N)c3)cc2c1 | 64% | 48.7% | – | 72.3% | 20.9% | 40.5% | 72.6% | 47.2% | 41.2% | 44.8% | 59.2% | 91.6% | 49.8% | 94.5% | 74.1% | 66.9% | 95% | 73% | 56.8% | 39.1%
Cc1ccc(-c2cc(-c3cc4ccccc4nc3Cl)[nH]c(=S)n2)cc1 | 11.8% | 50% | 63.8% | 107% | 46.5% | 61.5% | 79.5% | 33.2% | 17.5% | 64.6% | 68.2% | – | 80.6% | 74.2% | 58.7% | 68.4% | 32.2% | 42% | – | –
Cn1cc(-c2cc(N)n3nc(-c4c[nH]c5ccc(Br)cc45)cc3n2)c2cccnc21 | -56.4% (active) | -86.7% (active) | – | -85.9% (active) | -98.9% (active) | -60.7% (active) | -85.9% (active) | -19.1% (active) | -23.8% (active) | 3.37% (active) | -68.8% (active) | -87.4% (active) | -42.2% (active) | -72.6% (active) | -69.8% (active) | -78.9% (active) | -38.8% (active) | -55.7% (active) | -78.8% (active) | -23.6% (active)
N#Cc1c(NC(=O)c2ccc(C(F)(F)F)cc2C(F)(F)F)sc2c1CCC(=O)C2 | -38.2% (active) | -57.5% (active) | – | -27.8% (active) | -99.4% (active) | -67.6% (active) | 28.6% | -30% (active) | -16% (active) | 2.53% (active) | -16.9% (active) | -62.3% (active) | -40.8% (active) | -22.2% (active) | -3.75% (active) | -59.5% (active) | -5.88% (active) | 1.12% (active) | -99.7% (active) | –
O=C(c1ccc([N+](=O)[O-])c([N+](=O)[O-])c1O)n1[nH]c(=O)c2ccccc2c1=O | 76.1% | 66.4% | 70.2% | 120% | 76.6% | 82.4% | 133% | 30.5% | 36.3% | 26.6% | 55.5% | 110% | 78.3% | 102% | 94.6% | 25.8% | 77.4% | 35.5% | – | –
O=c1cc(-c2ccccc2)oc2cc(OCCCCNCc3ccccc3)cc(O)c12 | 53.1% | 25.1% | – | 78.9% | 59.9% | 25.7% | 37.6% | 2.88% (active) | -0.919% (active) | -22.6% (active) | – | 92.1% | 34.7% | 61.1% | 63.8% | 64.3% | 39.6% | -68.4% (active) | 37% | –
NC1=NC(c2ccccc2Cl)N=C(Nc2nn[nH]n2)N1 (stereo not given) | 116% | 96.2% | 107% | 99.6% | 103% | 94.5% | 104% | 151% | – | 99.2% | 102% | 118% | 99.8% | 123% | 115% | 107% | 103% | 104% | – | –
N#Cc1c(NC(=O)c2cccc(C(F)(F)F)c2)sc2c1CCC(O)=C2 | -1.48% (active) | 22.8% | – | 63.1% | 31.4% | 44.5% | 69% | 21.9% | 25.9% | 25% | 41.6% | – | 29.5% | 40.3% | 34.4% | 36.8% | – | – | 17.6% | 14.6%
COc1ccc2nc(Cl)c(-c3cc(-c4ccccc4)nc(N)n3)cc2c1 | 69.5% | 59.8% | 10% | 74.4% | 55.4% | 60.4% | 84.8% | -4.77% (active) | -18.1% (active) | -27% (active) | -68.4% (active) | 51.4% | 83.7% | 95.1% | 52.5% | 12.1% | 59.3% | -43.1% (active) | – | –
COc1cccc(/C=C2\N=C(C)N(CCc3ccc(S(N)(=O)=O)cc3)C2=O)c1 | 109% | 95.6% | – | 97.6% | 107% | 78.8% | 101% | 96.4% | 97.8% | 97.2% | 102% | 99.8% | 104% | 112% | 103% | 113% | 98.6% | 104% | 90.9% | 82.1%
CN(C(=O)c1ccc(C(F)(F)F)cc1C(F)(F)F)c1sc2c(c1C#N)CCC(=O)C2 | 96.8% | 73.7% | – | 94.2% | 82.7% | 61.3% | 125% | -0.48% (active) | 36.4% | 14.3% | 82.2% | 108% | 59.3% | 85.9% | 97.6% | 29.7% | 69.4% | 55% | 62.4% | 1.6% (active)
O=C1Nc2cc(Cl)ccc2/C1=C/c1cccc(OCc2ccccc2)c1 | -31.8% (active) | 11.3% | -26.7% (active) | 33.6% | 9.76% (active) | 9.35% (active) | 49.9% | 0.155% (active) | – | -34.7% (active) | -65% (active) | 11.9% | 36.7% | 32% | 11.1% | -5.96% (active) | -2.85% (active) | -22.2% (active) | – | –
